Where “and” joins values, the source holds several entries; their conditions need not be identical. Identical values can stand only once. In all, about 16,000 compounds went through this assay and about 4,000 (25%) were called active. Inconclusive results (about 26%) are left out. Calls come from the whole dose curve; as a rule, active = well fitted curve in the direction sought with a large enough effect; inconclusive = small, poorly fitted or top-dose-only effect, or effect the other way; inactive = no such curve, though single readings can be large or run the other way. Only a sample is shown. Square brackets hold non-standard residues; d marks the D form. Peptide text beside a SMILES is read from it.
These compounds were tested against Cytochrome P450 2C9 (Homo sapiens) (UniProt P11712) (assay: Cytochrome panel assay with activity outcomes). Settings: recombinant CYP, pro-luciferin dealkylation, luminescence, p450-cyp2c9; series mostly up to 57.1 µM.
Chain of Cytochrome P450 2C9 (Homo sapiens) (P11712 whole entry, looked up): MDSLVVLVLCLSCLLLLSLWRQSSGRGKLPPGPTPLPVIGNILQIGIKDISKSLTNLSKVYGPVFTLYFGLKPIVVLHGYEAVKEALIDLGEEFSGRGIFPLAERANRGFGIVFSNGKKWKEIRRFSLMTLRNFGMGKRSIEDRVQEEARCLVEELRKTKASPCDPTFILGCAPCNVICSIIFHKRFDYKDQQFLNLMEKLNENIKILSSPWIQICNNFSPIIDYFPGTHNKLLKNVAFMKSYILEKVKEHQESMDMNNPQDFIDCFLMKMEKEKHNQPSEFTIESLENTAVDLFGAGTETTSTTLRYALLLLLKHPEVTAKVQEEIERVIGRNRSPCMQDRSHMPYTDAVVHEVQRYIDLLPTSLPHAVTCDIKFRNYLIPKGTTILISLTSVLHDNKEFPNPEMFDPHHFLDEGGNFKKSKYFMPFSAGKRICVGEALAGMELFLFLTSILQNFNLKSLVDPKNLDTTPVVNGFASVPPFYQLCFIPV
% is set by controls: 0 for no effect and ±100 for the full control effect.

Compound	AC50	activity, negative = inhibition
Cc1ccc(OCc2ccc(C(=O)Nc3nccs3)o2)cc1C	10 µM (active)	
Cc1nc(SCc2cccc(Oc3ccccc3)c2)n[nH]1	15.8 µM (active)	
CCOc1cc2[nH]c(=S)n(CCC(=O)N3CCc4ccccc4C3)c(=O)c2cc1OCC	17.8 µM (active)	
CCOC(=O)c1c(-c2ccccc2)cn2ccccc12	3.55 µM (active)	
COc1ccc(C(=O)Nc2ccc(C(=O)OCC(=O)c3ccccc3)cc2)cc1	inactive	
CC(C)CN(Cc1c(O)ccc2c3c(c(=O)oc12)CCC3)CC(C)C	28.2 µM (active)	
Cc1ccc(S(=O)(=O)N[C@H]2COC(=O)[C@@H](Cc3ccccc3)NC(=O)[C@@H](C)COC(=O)C/C=C\[C@@H]2C)cc1		7.81% [at 11.4 µM] (inactive) and -8.92% [at 11.4 µM] (inactive)
CC1=N/C(=C\c2ccc([N+](=O)[O-])cc2)C(=O)N1c1ccc(Cl)cc1	inactive	
CC(CCc1ccccc1)NC(=O)/C=C/c1ccccc1 (stereo not given)	7.08 µM (active)	
COC(=O)C(Cc1c[nH]c2ccccc12)NC(=O)C(C)C (stereo not given)	inactive	
O=C(CNC(=O)c1ccco1)OCc1c(F)cccc1Cl	inactive	
N#Cc1cccc(-c2cc(NCc3cccs3)ncn2)c1		-9.65% [at 2.29 µM] (inactive)
COc1cccc(Cn2c(=O)cnc3cnc(Oc4cccc(Cl)c4)nc32)c1	3.98 µM (active)	
CCNc1ncc2nc(C)c(=O)n(Cc3cccs3)c2n1	inactive	
Cc1ccccc1-c1ccc2ncnc(NC3CC3)c2c1		19.9% [at 2.29 µM] (inactive)
COc1ccc([N+](=O)[O-])cc1COc1ccc2c(-c3ccccc3)cc(=O)oc2c1	7.08 µM (active)	
COC(=O)[C@@]1(Cc2ccccc2)[C@H]2c3cc(C(=O)N4CCCC4)n(Cc4cc(F)cc5c4OCOC5)c3C[C@H]2CN1C(=O)c1ccccc1	0.316 µM (active)	
Cc1ccc(C)c(C(=O)CN2C3=NCCCN3c3ccccc32)c1	inactive	
CN(C)CCCO[C@H]1[C@@H]2OC(C)(C)O[C@@H]2O[C@@H]1[C@H](O)CO	inactive	
C[N+](C)(C)CCCCCCCCCC[N+](C)(C)C	inactive	

Compound	AC50	activity, negative = inhibition
O=c1c2ccccc2nc(SCc2ccccc2Cl)n1Cc1ccccc1	1.26 µM (active)	
N[C@H](CO)C(=O)NCC(=O)O (H-[dS]-Gly-OH)		7.87% [at 11.4 µM] (inactive)
CO[C@]1(NC(=O)C2SC(=C(C(N)=O)C(=O)O)S2)C(=O)N2C(C(=O)O)=C(CSc3nnnn3C)CS[C@H]21 (stereo not given in full)	inactive	
Nc1cc(N)nc(SCC(=O)c2ccccc2)n1	inactive	
COc1cccc(NC(=O)COC(=O)c2nc3nccc(C)n3n2)c1	inactive	
Cc1nc2cnc(N3CCN(C)CC3)nc2n(C)c1=O	inactive	
COc1ccc(-c2cc(C3CCN(c4ccc(C(C)=O)cc4[N+](=O)[O-])CC3)[nH]n2)cc1	7.94 µM (active)	
CCc1ccc(-c2csc(NC(=O)C3CCCO3)c2C(=O)OC(C)C)cc1 (stereo not given)	4.47 µM (active)	
COc1ccc(Oc2ncc3nc(-c4cccs4)c(=O)n(C)c3n2)cc1	3.16 µM (active)	
Cc1noc(C)c1C(=O)N1CCC2(CCCN(Cc3ccccc3)C2)CC1	inactive	
CCOC(=O)CSc1n[nH]c(NC(=O)c2ccccc2)n1	inactive	
CN[C@H](CC(=O)O)C(=O)O	inactive	
O=c1c(-c2ccccc2)nc2cnc(N3CCNCC3)nc2n1-c1ccccc1	inactive	
Cc1noc(C)c1COc1ccc(C(=O)NCC2CCCO2)cc1 (stereo not given)	inactive	
Cc1ccc(NC(=S)N2CCN(CCN3C(=O)c4cccc5cccc(c45)C3=O)CC2)cc1	6.31 µM (active)	
COc1ccc(CSc2nnnn2C)cc1[N+](=O)[O-]	inactive	
C[N+]1(C)CCC[C@@H](OC(=O)C(O)(c2ccccc2)c2ccccc2)C1	inactive	
COc1ccccc1NC(=S)NNC(=O)c1c(Cl)c(C)nn1C	3.55 µM (active)	
CC(=O)N[C@@H](CC(=O)O)C(=O)O		5.33% [at 25.6 µM] (inactive)
CN(Cc1ccco1)c1cc(-c2ccccc2Cl)ncn1		-2.34% [at 2.29 µM] (inactive)

Compound	AC50	activity, negative = inhibition
O=C(c1ccc(Br)cc1)c1cc([N+](=O)[O-])ccc1N1CCCCC1	2.51 µM (active)	
O=C(NN=C1C2CC3CC(C2)CC1C3)c1ccncc1	inactive	
CCCC1(C)Nc2ccccc2-c2nc3ccccc3n21 (stereo not given)	3.98 µM (active)	
Cc1cccc2c1OCC/C2=N\NC(=O)COc1ccccc1	15.8 µM (active)	
Cn1c(/C=N/NC(=O)c2ccccc2Br)nc2ccccc21	2 µM (active)	
O=C(c1cc(-c2ccc(Cl)cc2Cl)on1)N1CCN(C(=O)c2ccco2)CC1	7.08 µM (active)	
CN(CC(=O)O/N=C(\N)c1ccccn1)S(=O)(=O)c1ccccc1	inactive	
CCOC(=O)C1C(=O)NC(C)C1c1ccccc1 (stereo not given)	inactive	
COc1cc(/C=N/NC(=O)c2cccs2)ccc1OCc1ccccc1	2.24 µM (active)	
Cc1cccc(NC(=O)c2cc(N3C(=O)CCC3=O)ccc2Cl)n1	inactive	
FC(F)(F)c1cc(CN2CC3(CCNCC3)C2)cc(C(F)(F)F)c1	inactive	
CCN(CC)CCCCCCCCOC(=O)c1cc(OC)c(OC)c(OC)c1	inactive	
CCOc1cc(CNCCO)c(Cl)cc1OCC(=O)NCCc1ccccc1	inactive	
CS(=O)(=O)N1CCC[C@@]2(CCN(c3ccncc3)C2)C1	inactive	
CCC1CCCCN1Cc1cc(OC)c(O)c([N+](=O)[O-])c1 (stereo not given)	inactive	
CCN(CC)c1ccc(NC(=O)CN2CCN(c3ccccc3F)CC2)cc1	11.2 µM (active)	
CCNc1ncc2nc(-c3cc(F)cc(F)c3)c(=O)n(-c3ccccc3)c2n1	inactive	
CN1CCN(c2ncc3ncc(=O)n(-c4ccccc4)c3n2)CC1	inactive	
C[C@@]1(C(NC(=O)Cc2ccc(C(F)(F)F)cc2)c2ccc(-c3ccccc3)cc2)C[C@H]1C1CCCCC1 (stereo not given in full)	inactive	
OCCNc1nc(SCc2ccccc2)nc2sc3c(c12)CCC3	7.94 µM (active)	

Reference: PubChem BioAssay AID1851 (National Center for Advancing Translational Sciences (NCATS), 2009)
